In the supplement of paper PMC11417369:
± gives the standard deviation of the averaged measurements. The full ranking holds about 25,000 sequences; the median of “ln(normalized median fluorescence intensity)” is about 7.9, and the highest 2% start at about 11. This excerpt belongs to a sample that is enriched for the highest values.

Test system: PfAP2-I AP2 domain 3 (GST-tagged)
Assay: gcPBM binding intensity (ln(normalized median fluorescence intensity)); higher = stronger DNA binding
How it was run: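 An Agilent 4 × 180k array of primer-extended double-stranded 36-bp intergenic genomic probes, with negative controls, was incubated for 1 h with GST-tagged P. falciparum DNA-binding domains expressed in E. coli. Alexa488 anti-GST antibody detected bound protein, scanned at 488 nm. Binding intensity is the highest Masliner-normalised natural-log median intensity across replicate spots of either probe orientation.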

Row | Sequence | gcPBM binding intensity (ln)
1 | TCGTAAACTTTATGCACACACATATACATATTTCAT [CACACA_site739] | 10.2 ± 0.53
2 | TACATTTCATTGTAATCATAAAAAATAAAGAAAAAA [XGTACX_negctrl_site542] | 7.58 ± 0.61
3 | AATCTAATATAATGCACACATAAAAAAAAATCAAAC [CACACA_site3633] | 11.1 ± 0.94
4 | TTTTTTTTTTTTTTGTGTACTAATATTATAAATTTT [XGTACX_site4405] | 8.14 ± 0.3
5 | TTTTTTAAAAGATAATATTTTATTAATGTATTCTCA [GTGCAC_negctrl_site598] | 7.2 ± 0.55
6 | AAACACACACACAAATGTACATATATATATATATTT [XGTACX_site5090] | 7.92 ± 0.51
7 | AAAATATAAAATAATGCACACATAAACAAAAAATCA [CACACA_site8382] | 10.8 ± 0.96
8 | ATATATATATCAACAACACACGATTAACTAAAAAAA [CACACA_site302] | 8.8 ± 0.19
9 | AAAAAAAAAAAAAAAAGTACATGAAAAAAAGAAGAA [XGTACX_site8384] | 8.7 ± 0.27
10 | CATTTTGTTTTAAAGTGTACATTATGTAATATAAAA [XGTACX_site647] | 7.84 ± 0.43
11 | TATATATATAAATGAATGCACTTTAGAAAAAAGTAC | 10.2 ± 0.23
12 | TATTATATTGTTCATTTACACTTTCATTTTAAAAAA [CACACA_negctrl_site260] | 8.05 ± 0.54
13 | ATATATATTATCATTGTGCACTTATTTATATACCTT | 11.1 ± 0.15
14 | ATATAAAACTAATTTCTTTTTCTCCTTTTATTTTGT [CACACA_negctrl_site1251] | 7.8 ± 0.59
15 | AAAATATAATATAATGCACACATAAAAAAAAAATCA [CACACA_site7922] | 10.8 ± 0.64
16 | ATTATATACATATATGCACACAAAAAAATATATATT [CACACA_site8508] | 9.04 ± 0.12
17 | AAAAAAAATAAAATGAATAAATAAGAATTACATATT [CACACA_negctrl_site863] | 7.39 ± 0.65
18 | TATATATATTAAAAAGTGCATTATTCATATTATATA [GTGCAC_site9400] | 11.1 ± 0.73
19 | ATATATATATAATAAGTGCAAAAAAAAGAAAAAAAT | 10.18 ± 0.035
20 | GCTATTAATTTATAAGCACACAATATAAATATATAT [CACACA_site2251] | 8.46 ± 0.057
21 | AATATTATTATTATTACACACACAATTATATTTACC [CACACA_site8061] | 7.93 ± 0.38
22 | TTTTACATATACATGTGTACATAACAAAGAATGTTT [XGTACX_site2406] | 7.88 ± 0.57
23 | ACATAAATATATGACACACACACATATTATATATAT [CACACA_site3065] | 8.36 ± 0.52

Row | Sequence | gcPBM binding intensity (ln)
24 | TAATTAATTTATTAGTTGCACTGTACCATTAGAGTA | 9 ± 0.11
25 | AATATAAATAAAAACACACACAATGGTACATATATA [CACACA_site3671] | 7.84 ± 0.54
26 | CCCGTAAATACAAAAAGTACAAAAGTTCATCTTATA [XGTACX_site1154] | 7.93 ± 0.99
27 | AAAAAAATTAAATCAAGTACTCATTCTTAAATTATA [XGTACX_site1274] | 7.32 ± 0.49
28 | ATTATGAATTTAAGACGTACAAAAAATTTTTATTCA [XGTACX_site5682] | 7.8 ± 0.31
29 | TTTATACAAACAACTTTATATTAATGTTTAACGGAG [GTGCAC_negctrl_site396] | 7.6 ± 0.42
30 | AACAATATGGATGTATGTACACATATAGAACGTTAT [XGTACX_site7142] | 7.91 ± 0.72
31 | AAATATTATAGCACCACACACTTATTTTATATATAT [CACACA_site5281] | 10.8 ± 0.86
32 | TGCCATCATATCATAGGTACACAAACATATAAAGAA [XGTACX_site4137] | 8.22 ± 0.82
33 | GCATATATGGATATATAGGTATATATAAATGCAATA [GTGCAC_negctrl_site24] | 7.82 ± 0.71
34 | TATCCATTTCTTTATGTGCACATTAAATATATTTGT | 10.2 ± 0.4
35 | CCATAACTCATATGCACACATAAATATTACATATAT [CACACA_site3821] | 8.87 ± 0.13
36 | ACATGAAACTATAAACGTACATACATACATATATAT [XGTACX_site5011] | 8.09 ± 0.6
37 | TAAAAAATGATAGAAGTGCATAAAATAATATATATA [GTGCAC_site9904] | 10.4 ± 0.13
38 | AATAATAATAAAAATAAACACACATATATATGTATA [CACACA_site8928] | 7.57 ± 0.28
39 | ACTTATATTATAAATTGTACAAATATTATATTTGGT [XGTACX_site1424] | 7.76 ± 0.54
40 | TGTATAACCTGTGTTACACACATTAAAATTTATATA [CACACA_site4449] | 7.67 ± 0.46
41 | ATTATTTTATAATTCACACATAAATAAAAAAAAAAT [CACACA_site5290] | 7.76 ± 0.32
42 | ACTAAACGAATAAATTGTACAAAGAAATATATTCAT [XGTACX_site6766] | 7.83 ± 0.54
43 | AATAAATTCATGATAGTGCAAAAATTATTTTTGTTA | 9.49 ± 0.028
44 | AAAATTAAAAATAACACACACATATTTATATTTATA [CACACA_site7329] | 7.59 ± 0.4
45 | AATATAAAATAATGCACACATAAACAAAAAATCAAA [CACACA_site1371] | 10.9 ± 0.88
46 | ATATTTTACAAATGCACACATAATTTTTTTTTTTTT [CACACA_site2763] | 9.33 ± 0.099

Row | Sequence | gcPBM binding intensity (ln)
47 | AAATTTGGCAAACACACACACACACCCACAGAGACA [CACACA_site4490] | 8.305 ± 0.021
48 | TTGTATTAAAATCAAGTGCATATAATTTAAGTTCAT [GTGCAC_site9495] | 9.54 ± 0.042
49 | TTTCTGTGTTTTGGTTGTACACACGCTACATTATAT [XGTACX_site5669] | 8.53 ± 0.67
50 | GTTTATTGATTTATTTGTACTTATATATATATTTCA [XGTACX_site5098] | 8.07 ± 0.63
51 | AAGTATTATTTTTATGCATGTGAAGTGCAAAATAAA [TGCATGCA_site198] | 11 ± 0.43
52 | ATATGTATGTATTTATTATTGTGCATTGTATTTATA [CACACA_negctrl_site664] | 9.36 ± 0.38
53 | ATTTATTTGAAGAATTGTACTAAATTATATAGCGGT [XGTACX_site4998] | 7.94 ± 0.49
54 | TATTTAATTATATAAAATTAAATTTTTAATTCTTCC [CACACA_negctrl_site473] | 7.28 ± 0.53
55 | ATATTTTATGTAAAGGTGCAAAACAACATTAAAAAA | 10.9 ± 0.47
56 | TATGAAGTACACAATACACACTAATTATATATAAAT [CACACA_site5444] | 7.88 ± 0.28
57 | AAGACTCTTTGTCCTTGTACATATATTTTTATGTTT [XGTACX_site3711] | 7.76 ± 0.59
58 | AAAAAAAAAAAAAAAGTGCACTGAAAATATATTGAA [GTGCAC_site9395] | 11 ± 0.2
59 | AAAAAAAAAAAAAAGGTGCATACTTTGAATTAATAT [GTGCAC_site9401] | 9.87 ± 0.17
60 | TAATAAATGTTATTAGTGCATAATAGATAATATATT | 10.8 ± 0.64
61 | ATATAAAATATGAGTAGTACATATTTTCTCATCTTA [XGTACX_site8595] | 7.55 ± 0.38
62 | CGGATGAATATATATGCACACATCTTTTGTAAAAAT [CACACA_site3190] | 9.16 ± 0.11
63 | TTTTTTGCTAAGTGTACACAAATGTTTATTAATTTA [CACACA_site5859] | 8.42 ± 0.27
64 | TATATGTATGTTTGTGTGCACACATAAATATTATAT | 9.79 ± 0.042
65 | TATTAAAAGTAAAAAACACACATGGATATATACATA [CACACA_site3959] | 7.67 ± 0.64
66 | ATATATCAAGGGAGTGAATGTTATGCATATGAATAT [TGCATGCA_negctrl_site573] | 7.82 ± 0.83
67 | AATTGTGCATTATATTGTACACGTGTTGTATATATT [XGTACX_site975] | 11.1 ± 0.4
68 | TACGTCTTTTTTTTGGTGCATAATTTTTTTGTACAA | 11.2 ± 0.44
69 | AATGCTATCATTAATGCACACATTTAAAATTAATAT [CACACA_site3548] | 11 ± 0.55

Row | Sequence | gcPBM binding intensity (ln)
70 | GCATGCACGGAAAAAAGTACATATATAAATTTGGTT [XGTACX_site3393] | 8.2 ± 0.52
71 | AAGGAGAAATATTGCACACGTGCAAAATGGTATGAG [CACACA_site259] | 11.1 ± 0.35
72 | AAATTTAATTTTATATCACACATTAAATTTTAATGG [CACACA_site4251] | 7.65 ± 0.58
73 | TATATATATATATATGTGCACTGGACATATTTTTAT [GTGCAC_site9721] | 10.09 ± 0.099
74 | TTCAATAGGTATAATTGTACTTAATAATATATTGTT [XGTACX_site8363] | 7.53 ± 0.42
75 | AATAAATAAATAAGTACACACATATAAATATAAATA [CACACA_site6271] | 7.91 ± 0.25
76 | TATAATATAATATATGCACACAAATATGTATATATG [CACACA_site8664] | 8.86 ± 0.085
77 | AATGACATTCTTACACGTACAAAATAAAAAATAAAA [XGTACX_site6932] | 7.89 ± 0.59
78 | TTTATTTTCCAAAGGGTGCACATAGTTAAAACGATA [GTGCAC_site9855] | 11.1 ± 0.29
79 | AATATTTTTCAATTTCATGTGCATTCATTGAAGTTA [CACACA_negctrl_site1232] | 8.76 ± 0.37
80 | TATATATATATATATGTGCACATTTATTGCCTTTGC | 9.76
81 | AATGGGTTACACATATGTACATAAAATATAAAAAAT [XGTACX_site3440] | 8.06 ± 0.73
82 | AAAAATAAAGGGTGTGCACACAAAAATATATATATA [CACACA_site1727] | 9.8 ± 0.14
83 | AAATTTATGTGTGCCTGTACATATCAAAGATTTAAG [XGTACX_site8547] | 7.93 ± 0.34
84 | AAAATATATACACAAACATGCATATAATAAATAAAT [TGCATGCA_site711] | 7.98 ± 0.83
85 | TTTAATTTGATAGACACATGCACACGTGCAATACTT [TGCATGCA_site777] | 10.95 ± 0.021
86 | TTTTTTTTTTTTGAAACATGCATTGTTTTATTCTTA [TGCATGCA_site15] | 7.99 ± 0.85
87 | TATATATTATATAAGAGTACATATAATTATAGTTTT [XGTACX_site5039] | 7.71 ± 0.52
88 | GAAATTACTTTATAAACACACATTTATTTTATTTTA [CACACA_site7007] | 7.95 ± 0.26
89 | TTTTTTTTGATATATACACACAATAAATAAATATAA [CACACA_site7400] | 7.78 ± 0.39
90 | TTTTTTTTTTTTTTGGTGCACATAGAAATTCTAAAA [GTGCAC_site9809] | 10.9 ± 0.6
91 | ATTTGATAGACACATGCACACATGCAATACTTTATT [CACACA_site5633] | 8.81 ± 0.77
92 | TAGACAAAATATAATGCACACTATTATTTTTATTTA [CACACA_site5508] | 11 ± 0.73
